In the supplement of paper PMC12636033:
± gives the standard deviation of the averaged measurements. The full ranking holds about 33,000 sequences; the median of “E-score (rank enrichment, -0.5 to 0.5)” is about -0.0068, and the highest 2% start at about 0.24. The sample holds the highest values, similar sequences and a random draw of the others, so the mix is not that of the screen.

System: muMax20 (Max(13-93) K31hArg/K57hArg, M65Nle)
Test: PBM 8-mer E-score (E-score (rank enrichment, -0.5 to 0.5)); higher = stronger preferential binding
Description: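 Protein binding microarray (universal PBM chip covering all 10-mers in fixed probe flanks) with chemically synthesized human Max(13-93) bHLH-LZ analogs (not full-length Max) bearing noncanonical residues (hArg, Tha, Aib, Nle at 65) and aromatic Cys staples. Read-out per 8-mer (and its reverse complement): E-score (rank-based enrichment, -0.5 to 0.5) and Z-score of median probe intensity.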

| Sequence | PBM 8-mer E-score |
| --- | --- |
| CCGGCCGC | -0.23 ± 0.0085 |
| ATAGAATG | 0.138 ± 0.018 |
| AATAATGC | 0.1872 ± 0.0018 |
| ACTATAGG | 0.0643 ± 0.011 |
| GTTAAATA | 0.283 ± 0.032 |
| GATGTGAA | 0.105 ± 0.079 |
| AAAAACGC | 0.0604 ± 0.015 |
| ATAAATTG | 0.157 ± 0.013 |
| AATTCTTA | 0.0618 ± 0.12 |
| GTCAATGA | 0.0559 ± 0.0022 |
| AAGACACG | 0.293 ± 0.005 |
| CTATATTA | 0.199 ± 0.042 |
| AATAAAAG | 0.281 ± 0.011 |
| CAAACACG | 0.292 ± 0.006 |
| ATATACAT | 0.247 ± 0.032 |
| AGTATAGC | -0.0321 ± 0.19 |
| CAATCATC | -0.0452 ± 0.15 |
| AGCACCTG | -0.0212 ± 0.043 |
| CGTGTGTA | 0.28 ± 0.017 |
| TGTAAACA | 0.237 ± 0.0061 |
| ACATGCTA | 0.164 ± 0.071 |
| ATTATTAC | 0.255 ± 0.028 |

| Sequence | PBM 8-mer E-score |
| --- | --- |
| AATCTTGC | -0.066 ± 0.042 |
| CCTGTCGC | -0.224 ± 0.021 |
| ACCTGTTC | 0.0511 ± 0.016 |
| ACATGTTA | 0.241 ± 0.085 |
| AACAAGTA | 0.101 ± 0.0032 |
| CCTCCTAC | -0.0317 ± 0.12 |
| GCACAACA | 0.238 ± 0.016 |
| GACCACGC | 0.121 ± 0.055 |
| CAACTAAG | 0.0637 ± 0.092 |
| TCACCGCA | -0.0327 ± 0.14 |
| ATACGTAT | 0.308 ± 0.0025 |
| AATTGCCT | 0.00671 ± 0.018 |
| ACATGCGC | 0.17 ± 0.0097 |
| AAAATATA | 0.21 ± 0.055 |
| ACATATAG | 0.0848 ± 0.12 |
| CGAGTACC | -0.134 ± 0.016 |
| CATAACAA | 0.147 ± 0.03 |
| AAGTGTCT | 0.0152 ± 0.031 |
| CATCTCAC | -0.0239 ± 0.23 |
| GTTTTACA | 0.0874 ± 0.0056 |
| ATAACCGG | -0.0406 ± 0.073 |
| TCCCTAGA | -0.0505 ± 0.13 |

| Sequence | PBM 8-mer E-score |
| --- | --- |
| AATATAAG | 0.207 ± 0.045 |
| GAGGTAGA | 0.0124 ± 0.047 |
| AGCACGTC | -0.139 ± 0.096 |
| GAACTTTA | -0.157 ± 0.037 |
| GCTAGAGC | -0.122 ± 0.12 |
| AAAAGGCC | 0.294 ± 0.089 |
| ATGATTAA | 0.169 ± 0.049 |
| AACGGCAA | 0.112 ± 0.025 |
| AGGACCGC | 0.0155 ± 0.085 |
| AAATAACG | 0.309 ± 0.086 |
| ACATGTAT | 0.307 ± 0.067 |
| CGAGTAAA | 0.0289 ± 0.1 |
| ATTATGTA | 0.247 ± 0.0099 |
| AAAAACAC | 0.283 ± 0.042 |
| AGTGTGCG | -0.149 ± 0.0092 |
| CTAATACC | 0.0669 ± 0.08 |
| AGGCACGA | 0.109 ± 0.032 |
| TCCATGCA | 0.105 ± 0.07 |
| CAGATATA | 0.0469 ± 0.045 |
| CAGGATTA | 0.0457 ± 0.03 |
| ACACGAAC | 0.122 ± 0.011 |
| GATCCGAA | -0.13 ± 0.057 |

| Sequence | PBM 8-mer E-score |
| --- | --- |
| GATGAATA | 0.24 ± 0.097 |
| AGTACATA | 0.147 ± 0.081 |
| CTAATAAG | 0.119 ± 0.044 |
| GATAGTCA | 0.117 ± 0.051 |
| AGCCAGCC | -0.293 ± 0.06 |
| CAAAACTA | 0.132 ± 0.15 |
| ATCGTAAA | 0.211 ± 0.026 |
| ACTCGCGG | -0.0552 ± 0.016 |
| ACTTTCTG | -0.00396 ± 0.12 |
| CTTTCGGC | -0.149 ± 0.041 |
| CTAATATA | 0.214 ± 0.0087 |
| ATGATATG | 0.21 ± 0.12 |
| ACAACAAA | 0.163 ± 0.0084 |
| AACCATTG | -0.0386 ± 0.14 |
| CTCCATTC | 0.102 ± 0.029 |
| GCGGGCTA | -0.103 ± 0.02 |
| CGATATTC | -0.032 ± 0.1 |
| CTCCTTAC | 0.0913 ± 0.013 |
| GTGGTAAC | 0.102 ± 0.049 |
| CCTCATCA | -0.0311 ± 0.07 |
| AAGTGTAA | -0.0103 ± 0.021 |
